Measurements: article PMC4336329 (PLoS ONE, 2015)
Screen size: about 310,000 compounds; about 14,000 (4.5%) showed an effect of 50% or more. Effects have a minus sign here. Shown is part of a subset that was picked to be rich in strong results.

biological target: human ether-à-go-go-related gene (hERG) potassium channel (human, UniProt Q12809); test: primary screen, population patch clamp on CHO cells stably expressing hERG; higher = less effect of the substance
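Further: peak tail current of the secondary pulse compared with the same well before compound.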

human ether-à-go-go-related gene (hERG) potassium channel, sequence (Q12809 whole entry, looked up): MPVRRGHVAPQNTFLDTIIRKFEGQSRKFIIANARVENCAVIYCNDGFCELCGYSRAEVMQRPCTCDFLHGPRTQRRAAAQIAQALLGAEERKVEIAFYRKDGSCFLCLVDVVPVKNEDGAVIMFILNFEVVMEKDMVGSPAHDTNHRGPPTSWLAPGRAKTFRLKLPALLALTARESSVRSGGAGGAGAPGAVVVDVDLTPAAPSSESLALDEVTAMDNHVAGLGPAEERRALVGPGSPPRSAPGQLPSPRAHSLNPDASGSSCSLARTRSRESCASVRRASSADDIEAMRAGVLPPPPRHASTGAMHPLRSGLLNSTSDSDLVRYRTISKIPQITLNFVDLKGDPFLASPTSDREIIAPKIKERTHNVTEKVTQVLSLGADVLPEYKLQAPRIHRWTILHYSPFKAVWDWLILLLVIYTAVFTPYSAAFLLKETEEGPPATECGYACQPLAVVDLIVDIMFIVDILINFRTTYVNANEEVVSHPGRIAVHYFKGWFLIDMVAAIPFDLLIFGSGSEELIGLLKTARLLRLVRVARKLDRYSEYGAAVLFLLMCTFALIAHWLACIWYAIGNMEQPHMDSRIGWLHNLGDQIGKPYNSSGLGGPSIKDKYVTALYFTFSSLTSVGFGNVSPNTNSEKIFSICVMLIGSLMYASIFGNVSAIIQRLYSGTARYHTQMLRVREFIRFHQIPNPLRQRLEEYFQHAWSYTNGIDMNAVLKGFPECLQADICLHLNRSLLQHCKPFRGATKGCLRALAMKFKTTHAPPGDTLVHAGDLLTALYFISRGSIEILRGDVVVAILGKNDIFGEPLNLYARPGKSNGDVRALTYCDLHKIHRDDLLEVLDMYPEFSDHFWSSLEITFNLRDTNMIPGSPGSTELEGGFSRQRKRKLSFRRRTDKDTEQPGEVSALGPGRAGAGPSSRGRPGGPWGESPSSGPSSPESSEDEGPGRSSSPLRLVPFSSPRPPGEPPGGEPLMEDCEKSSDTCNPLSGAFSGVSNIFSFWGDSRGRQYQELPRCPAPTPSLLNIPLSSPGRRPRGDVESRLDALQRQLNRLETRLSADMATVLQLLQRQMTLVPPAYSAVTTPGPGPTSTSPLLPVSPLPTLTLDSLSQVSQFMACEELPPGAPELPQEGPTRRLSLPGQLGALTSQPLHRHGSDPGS

SMILES	hERG current change (%, negative = inhibition) at 10uM [%]
COCCCNC(=S)Nc1ccc(OC(F)F)cc1C	7.74
O=C(c1ccco1)N1CCN(C(=O)c2cc3ccccc3oc2=O)CC1	-13.2
COC(=O)c1[nH]c(C)c(/C(O)=C2\C(=O)C(=O)N(CCN(C)C)C2c2cc(OC)ccc2OC)c1C (stereo not shown)	13.6
O=C1CC(c2ccccc2)CC(=O)C1CS(=O)(=O)c1ccccc1 (stereo not shown)	18.1
CCOC(=O)CN1C(=O)C(O)(CC(=O)c2ccccn2)c2ccccc21 (stereo not shown)	14.6
CCC1CSC(Nc2ccc(C(=O)/C=C/c3cccc(C)c3)cc2)=N1 (stereo not shown)	14.4
CCOc1ccccc1C(=O)N(CN1CCCC1=O)c1cccc(Cl)c1	-3.65
COC(=O)N/N=C/c1cc(Cl)cc(Cl)c1OCc1ccc(F)cc1	3.82
COc1ccc(Cl)cc1NC(=O)CCS(=O)(=O)c1ccc(Br)cc1	3.8
COc1ccc(CN(C)C(=O)C(Cc2ccccc2)NC(=O)c2ccccc2)c(OC)c1 (stereo not shown)	-13.5
CCSc1nnc2c(n1)OC1(CCCC1)Nc1ccccc1-2	2.61
CCCCN(CCCC)CCNC(=O)c1cn(CC)c2ccc(S(=O)(=O)N3CCCC3)cc2c1=O	-65.7
O=C(NN1C(=O)c2ccccc2NC1c1cccnc1)c1ccc([N+](=O)[O-])cc1 (stereo not shown)	-37.5
CCN(CC)CCOC(=O)C(Cc1cccc2ccccc12)CC1CCCO1.O=C(O)C(=O)O (stereo not shown)	-53.8
CC1CCCN(CC(O)COCC2COc3ccccc3O2)C1.Cl (stereo not shown)	-28.2
Cc1ccc(NC(=O)/C(=C\c2cccc([N+](=O)[O-])c2)NC(=O)c2cccs2)cc1	-1.85
CCc1ccccc1NC(=O)CN1CCN(C(=O)CNC(=O)c2ccc(-c3ccccc3)cc2)CC1	-57
CSc1ccc(C(C(C(=O)c2cccs2)N2CCOCC2)N2CCOCC2)cc1 (stereo not shown)	-3.73
O=C(C1=C[C@@H](c2csc3ccccc23)C[C@@H](OCCCCO)O1)N1CCN(Cc2ccc3c(c2)OCO3)CC1	-11
CCN(CC)C(=O)c1c[nH]c2ccc(S(=O)(=O)Nc3cc(C)cc(C)c3)cc2c1=O	-0.741
COc1ccc(NC(=S)N/C(=N/S(=O)(=O)c2ccc(C)cc2)c2ccccc2)cc1	21.2
O=C(COC(=O)/C=C/c1ccc(Br)o1)NC1CCCCC1	11

SMILES	hERG current change (%, negative = inhibition) at 10uM [%]
CN1/C(=C\C(=S)NC(=O)c2ccccc2Cl)C(C)(C)c2ccccc21	23.6
Cn1c(=O)oc2cc(S(=O)(=O)NC3CCN(Cc4ccccc4)CC3)ccc21	-36.4
CC(C)(C)c1cc(NC(=O)C2CCCO2)no1 (stereo not shown)	11.6
O=C(NCc1ccco1)NC12CC3CC(CC(C3)C1)C2	14.5
O=c1c2ccccc2[nH]c(=S)n1-c1ccc2c(c1)OCO2	13.1
Cc1ccc(OC(=O)CCc2c(C)nc3ncnn3c2C)cc1	-8.47
Cc1ccc(/C(N)=N/OC(=O)CSc2ccccc2)cc1	-5.49
CN1CCN(c2ccccc2NC(=O)Cc2cn(C)c3ccccc23)CC1	-59.5
c1cc2c(cc1-c1[nH]ncc1CN1C[C@H]3CC[C@H]1C3)OCO2	-3.58
CCC(=O)NC(C)c1nc2ccccc2n1C (stereo not shown)	1.29
Cc1cccc(NC(=O)c2nc[nH]c2C(=O)N2CCc3ccccc3C2)c1	5.13
CCCN1C(=O)C(NS(=O)(=O)c2ccc(N)cc2)(C(F)(F)F)C(C(=O)OC)=C1C (stereo not shown)	10.1
Cc1cc(C)cc(NC(=O)CN2CCN(C(=O)C3CCCO3)CC2)c1 (stereo not shown)	7.51
Cc1ccc(N(CCCCN2C(=O)c3ccccc3C2=O)C(=O)c2cccc([N+](=O)[O-])c2)cc1	-59.5
C=C1C(C(=O)N2CCN(C)CC2)C1C(=O)N1CCN(C)CC1 (stereo not shown)	-2.23
Cc1ccc2c(c1)N(CCC(=O)NCCCN1CCCC1)C(=O)CO2	12.7
Nc1cc(Cl)ccc1N1CCOCC1	-1.57
OCc1cc(C(O)CNCCCCCCOCCCCc2ccccc2)ccc1O (stereo not shown)	-57.9
CN(CC(=O)Nc1ccccc1Br)C(=O)c1ccccc1-c1nc2ccccc2s1	-26.3
Cc1cccc(C(=O)N/N=C/c2ccc(OC3CSC3)cc2)c1	-92.4
COC(=O)C1=C(c2ccccc2OCc2ccccc2)C[C@@H]2CC[C@H]1N2C(=O)NCc1ccc(N(C)C)cc1	10.9
